Source: PubChem BioAssay AID492998 (Southern Research Specialized Biocontainment Screening …, 2010)
Hit rate of the full screen: of about 2,300 compounds, about 550 (24%) were called active. A selection follows. Measured potencies and affinities stand elsewhere. A number with no mark means an inactive call. The rule behind the calls is not given here.

Assay: Vero E6 cell cytotoxicity, dose response, cytotoxicity control for non-replicating M. tuberculosis project, secondary assay (AID 492998);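 note: 100% = vehicle-treated cells and 0% = background wells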
Conditions: series mostly up to 20 µM; viability: at the top concentration

In order of falling “viability” value:
1. CCOC(=O)c1csc(COc2ccc(OC)cc2)n1  112%
2. O=C1C=CC(=O)N1N(c1ccccc1)c1ccccc1  111%
3. Cc1ccc(CNC(=O)c2cnccn2)cc1  110%
4. C(#CCN1CCOCC1)COCc1ccccc1  110%
5. O=C(NCc1ccc2c(c1)OCO2)c1ccc(Cl)s1  108%
6. COc1cccc(NC(=O)c2cnc(SC)nc2)c1  108%
7. CC(/C=C/c1ccco1)=N/NC(=O)c1ccc(C)nc1  106%
8. O=C(N/N=C/C(Br)=C/c1ccccc1)c1ccncc1  105%
9. O=C(NCc1ccc(Cl)cc1)c1n[nH]c([N+](=O)[O-])c1Cl  105%
10. O=C(OCC(=O)C12CC3CC(CC(C3)C1)C2)c1ccccn1  103%
11. COc1ccc(S(=O)(=O)NCc2ccc3c(c2)cc(C)n3C)cc1  103%
12. CN1C(=O)CC(N2CCC(c3nc4ccccc4s3)CC2)C1=O (configuration not stated)  102%
13. Cc1cccc(NC(=O)CCSc2nnc(Cc3ccccc3)o2)c1  102%
14. COc1ccc(OCC(=O)N/N=C2\CCc3ccccc32)cc1  102%
15. O=C(COC(=O)CCC(=O)c1ccc(F)cc1)Nc1ccc(F)cc1F  101%
16. Cc1ccc(C(=O)NCCOc2cccc(C)c2)cc1  101%
17. CN(C)S(=O)(=O)c1ccc(C(=O)Oc2ccccc2)cc1  100%
18. O=C(COc1ccc2ccccc2c1)Nc1ccncc1  100%
19. CCOc1ccc(NC(=O)COc2ccc3c(c2)OCO3)cc1  100%
20. COc1cccc(COC(=O)c2sc3nc4n(c(=O)c3c2C)CCC4)c1OC  99.9%
21. CCOc1ccccc1NC(=O)COn1nnc2ccc(Cl)cc21  99.8%
22. O=C(c1cccc2cccc(O)c12)N1CCCCC1  99.4%
23. O=C(Nc1ncc2c(n1)-c1ccccc1OC2)c1ccc(F)cc1  98.9%
24. O=C(CCSc1ccc(Cl)cc1)NC1CCCC1  98%
25. Cc1ccc(C(=O)Nc2nccs2)cc1  97.7%
26. NC(N)=Nc1nc(-c2ccccc2)c2ccccc2n1  97%
27. Nc1c(C(=O)NC2CCCCC2)nsc1C(=O)OCC(=O)NC1CCCCC1  97%
28. O=c1cc(C(F)(F)F)[nH]c2c(C(F)(F)F)cccc12  96.8%
29. COc1cccc(NC(=O)c2ccc(C(=O)c3ccccc3)o2)c1  95.3%
30. COc1ccc(OCC(=O)NNC(=O)c2ccccn2)cc1  95.1%
31. O=C(Cc1ccccc1)Nc1ccc(C(=O)NCC2COc3ccccc3O2)cc1 (configuration not stated)  94.7%
32. O=C(N/N=C/c1ccc[nH]1)c1cccnc1  94.2%
33. CC1(c2nnc(Cc3ccccc3)o2)CC(c2ccccc2[N+](=O)[O-])=NO1 (configuration not stated)  93.6%
34. CCOc1ccc(-c2ccc(SCC)nn2)cc1  93.3%
35. CCc1ccc(NC(=O)COc2ccc3c(c2)OCO3)cc1  93.2%
36. FC(F)c1nnc2ccc(Cl)nn12  93.2%
37. CCOC(=O)CNCCC(=O)c1ccc(Br)cc1  92.9%
38. CC1CCCN(CCSc2ccc(Cl)cc2)C1 (configuration not stated)  92.3%
39. O=C(NNC(=O)C12CC3CC(CC(C3)C1)C2)c1cnccn1  92.2%
40. CCOc1ccc(OCCSc2ccc(S(=O)(=O)N3CCN(C)CC3)cn2)cc1  91.8%
41. COc1ccc(CN=C(C#N)C2=C(O)c3ccccc3C2=O)cc1  91.6%
42. O=C(Nc1ncccc1O)c1ccc(Oc2ccccc2)cc1  91.3%
43. Cc1cccc(Cn2ccc(NC(=O)c3ccc4c(c3)OCO4)n2)c1  90.8%
44. O=C(CNC(=O)c1ccccc1F)OCc1csc(-c2ccccc2)n1  90.8%
45. COC(=O)COc1ccc(-c2nn(C)c(=O)c3ccccc23)cc1  90.4%
46. Cc1ncsc1CCOC(=O)c1ccc([N+](=O)[O-])cc1  89.9%
47. O=C(NCc1cccs1)c1cc(-c2ccc(O)cc2)on1  89.1%
48. O=C(N/N=C/C(Br)=C/c1ccccc1)c1cnccn1  88.9%
49. CC1CCN(CCOCCSc2ccc(Cl)cc2)CC1  88.8%
50. COC(=O)[C@H](CC(C)C)NC(=O)NCCC1=CCCCC1  87.6%
51. O=C(CCSc1ccccn1)c1ccccc1  87.2%
52. Cc1cccc(OCCCCc2c(C)n[nH]c2C)c1  86.5%
53. COc1cccc2[nH]c3c(Cl)ncnc3c12  84.3%
54. CCC(C)c1ccc(OCCn2ccnc2)cc1 (configuration not stated)  83.8%
55. O=C(Nc1nnc(C2=COCCO2)o1)c1ccc(F)cc1  83.1%
56. COc1ccc(C(=O)N/N=C/c2cccc3cccnc23)cc1  81.4%
57. CCOC(=O)c1c(-c2ccc(C)o2)csc1NC(=O)CN1CCCCC1  79.5%
58. Cc1cc(OCc2cc(C(=O)N(C)CCc3cnn(C)c3)no2)cc(C)c1Cl  77.5%
59. O=C(NC(=S)NNC(=O)[C@H]1C[C@@H]1c1ccccc1)c1cccc(F)c1  76.5%
60. CC(C)(C)c1ccccc1OCCOCCN1CCCCCC1  75.2%
61. Cn1c(SCc2c(F)cccc2Cl)nc2c(c1=O)SCC2  74.7%
62. O=C(COc1ccc(Cl)cc1)NNC(=O)c1ccccn1  71.8%
